Laboratory results: ChEMBL document CHEMBL3988442, “University of Dundee, Small-Polar-MMV Screening Library” (2021)
The whole screen tested about 48,000 compounds, of which about 13,000 (27%) showed an effect of 50% or more. This is one part of the list.

test system: Wolbachia pipientis; assay: Anti-Wolbachia Cell-Based Screen; type: functional; parameters: scale not given: in the data most compounds retested in dose-response had high values; settings: 5 µM

SMILES	Percent Effect [%]
Cc1ccccc1N1CCN(C(=O)c2ccc[nH]2)C(C)C1 (stereo not drawn)	-11.11
CS(=O)(=O)CCOCCNc1ccc(Br)cn1	-8.426
Cc1ccc(CN2CCC(n3cc(CN4CCC(O)CC4)nn3)CC2)s1	-6.735
O=C(CCc1n[nH]c2c1CCCC2)N1C[C@@H]2CC[C@H](C1)N(CC1CC1)C2	3.665
c1cc(-c2c[nH]c([C@@H]3COCCN3C3CCCCC3)n2)ccn1	-0.01712
CC(=O)N[C@@H]1CN(C(=O)c2ccoc2)C[C@H]1c1ccc(C)cc1	0.232
COc1ccc(CCC2CCCCN2)cc1.Cl (stereo not drawn)	100.4
CC(C)OCCOCc1cccc(NC(=O)NCc2cnn(C)c2)c1	2.629
Cn1nc(C2CC2)c2c1NC(=O)CC2c1ccc(CN2CCCCC2)s1 (stereo not drawn)	-3.758
CS(=O)(=O)Cc1nc(CN2CCOc3ccccc3C2)cs1	2.526
CCN(CC)c1nc(C)cc(C(=O)Nc2ccc(Br)cc2)n1	134.8
COCC1CC2(CCN(C(=O)c3cccn3C)CC2)CN1C(C)C (stereo not drawn)	-8.006
CS(=O)(=O)NCC(=O)NC(Cc1ccccc1)C1CCCC1 (stereo not drawn)	-11.78
Cc1nc(C)n(CC2CCCN2CC(=O)Nc2cc(C)on2)n1 (stereo not drawn)	98.7
CC(C)[C@@H]1CN(C(=O)CN(C)Cc2ccccc2)C[C@H]1C(=O)O	-19.29
Cc1noc(C)c1CN1CCCC2(CCN(C(=O)N3CCOCC3)C2)C1 (stereo not drawn)	105.6
COC[C@]1(O)CCN(C(=O)c2cccc(CN(C)C)c2)CC1(C)C	2.502
Cc1nccn1-c1cncc(C2CCCN2Cc2cccnc2)n1 (stereo not drawn)	117.3
CN1CSC[C@H]1C(=O)N1CCN(Cc2cccc(Cl)c2)CC1	-11.1
Cc1nc(-c2cnn(C)c2)nc2c1CN(C(=O)c1cccnc1)CC2	-2.218
O=C(O)C(F)(F)F.O=C(O)C(F)(F)F.c1cc(CN2CCC3(CCOCC3COCC3CC3)CC2)ccn1 (stereo not drawn)	-8.349

SMILES	Percent Effect [%]
O=S(=O)(Cc1ccc(F)c(Cl)c1)NC(CO)c1ccco1 (stereo not drawn)	-13.92
CCn1cc(N2Cc3nc(N)ncc3C2=O)cn1	3.471
Cc1cccnc1NC(=O)c1ccc(-n2cncn2)nn1	-9.23
Cc1ccoc1CNC(C)c1nnc2n1CCCC2 (stereo not drawn)	-17.53
CC(C)CN1CCCn2nc(CNC(=O)OCc3ccccc3)cc2C1	17.53
Cn1cnc2c1C(COCc1ccccc1)N(Cc1ccccn1)CC2.O=C(O)C(F)(F)F.O=C(O)C(F)(F)F (stereo not drawn)	9.45
CC(=O)N1CCN(c2cc(N(C)C)cnn2)CC1	5.157
Cc1cc(C)cc(NC(=O)Cc2c(C)nc3c(c2C)c(=O)[nH]n3C)c1	3.943
Cc1n[nH]c(SCCNC2CCN(c3nc4ccccc4s3)CC2)n1	-0.1074
Cc1nc(Cn2c3c(ccc2=O)CCN(CC2CCC2)CC3)cs1.O=C(O)C(F)(F)F.O=C(O)C(F)(F)F	-14.62
Cc1cc(C(=O)N2CCC3(CC2)C(=O)N(C)CCN3CC2CC2)c(C)o1.O=C(O)C(F)(F)F	105.3
Cc1noc([C@H]2C[C@H]3OCC[C@H]3N(S(C)(=O)=O)C2)n1	101.7
CCN(C)S(=O)(=O)N[C@H]1CN(c2ccc(F)cn2)C[C@@H]1C(C)C	1.28
COCC1CC2(CCN(C(=O)c3occc3C)CC2)CO1 (stereo not drawn)	-1.906
Cc1ccc2c(n1)N(Cc1csc(C)n1)CCN(C1CCOC1)C2.O=C(O)C(F)(F)F.O=C(O)C(F)(F)F (stereo not drawn)	9.97
Cc1c(Br)cccc1C(=O)NCc1cnn(C)c1	-14.4
O=C(CSc1ccccc1)Nc1cnn(CC(=O)N2CCCO2)c1	2.043
Cc1c(CS(C)(=O)=O)cccc1NCCCC1CCCC1	-1.975
Cn1ccc(CN2CCC(CC(=O)N3CCCC3)CC2)cc1=O	63.9
Cc1c(NC(=O)CN2CCC(Oc3cnccn3)CC2)cnn1C	146
CCOC1COC2(CCN(Cc3cccnc3OC)CC2)C1.O=C(O)C(F)(F)F.O=C(O)C(F)(F)F (stereo not drawn)	97.13

SMILES	Percent Effect [%]
CS(=O)(=O)N1C[C@@H](C(=O)Nc2cnccn2)C[C@H]2OCC[C@H]21	-10.64
COc1cccc2c1OCC(NCc1cnn(-c3ccccc3)c1)C2 (stereo not drawn)	-6.454
COc1ccc(-c2cc[nH]n2)cc1CNC1CCCC1	-3.837
c1cnc(N2C[C@H]3CCN(c4cccnc4)C[C@H]3C2)nc1	-4.407
CC(C)N1[C@H](CN2CCCC2)C[C@@H]2CN(Cc3cnn(C)c3)CC[C@@H]21	1.544
Cc1n[nH]c(C)c1CC(=O)N1CC[C@@](C)(O)[C@@H](Cc2ccccc2)C1	-1.869
CCc1nc(CN2CCCN(C(=O)C(C)n3cncn3)CC2)cs1 (stereo not drawn)	-3.687
CCC[C@H]1CN(Cc2ccc(N(C)C)nc2)C[C@@H]1NC(=O)CSC	-2.183
NC(=O)CCn1ccc(NC(=O)C2(c3ccc(F)cc3)CCC2)n1	-29.44
COc1ccccc1N1CCN(C(=O)CCn2ccc(C)n2)CC1	112.7
Cc1ccc(-c2nc(CNS(=O)(=O)N(C)C)[nH]c2-c2ccccn2)cc1	19.45
CCCc1nc(C)cc(NCCc2nnc(N)s2)n1	113
Cc1nc(CN2CCN(c3ccc4nncn4n3)C(C)C2)oc1C (stereo not drawn)	98.31
CCOc1ccc(NS(=O)(=O)c2cc(C)c(C(=O)O)s2)c(C)c1	5.769
Cc1ccc(C(O)CN2CCN(Cc3nccn3C)CC2)cc1C (stereo not drawn)	121.6
Cc1nc(C)n(C2CCCN(C(=O)CCCOc3ccccc3)C2)n1 (stereo not drawn)	1.016
Cc1ccc(CN2Cc3nnn(C)c3C(COCC(=O)N(C)C)C2)s1.O=C(O)C(F)(F)F (stereo not drawn)	83.68
Cc1ccc(C(C)NC(=O)Cc2c(C)nc3cc(=O)[nH]n3c2C)s1 (stereo not drawn)	3.622
N#Cc1ccc(N2CCC3(CC2)CC(Oc2cccnc2)CO3)cc1.O=C(O)C(F)(F)F (stereo not drawn)	18.7
c1ccc(NCc2cn3c(n2)CN(Cc2nccs2)CC3)nc1	0.03801
CC(C(=O)NCCc1ccc2c(c1)OCCO2)n1cncn1 (stereo not drawn)	104.6
